Source: PubChem BioAssay (Center for Chemical Genomics, University of Michigan)
Dicer inh: blocks human Dicer maturation of pre-miR-21; Q9UPY3; actives 6% (n = 47,000); z-score at 25 µM; cat-ELCCA pre-miR-21 Dicer processing, chemiluminescence; stronger effect = higher value; in the data active = z-score above about 3, passing the limit was not always enough;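 also: higher signal means more uncleaved substrate so more Dicer inhibition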
Target sequence (Q9UPY3 whole entry, looked up): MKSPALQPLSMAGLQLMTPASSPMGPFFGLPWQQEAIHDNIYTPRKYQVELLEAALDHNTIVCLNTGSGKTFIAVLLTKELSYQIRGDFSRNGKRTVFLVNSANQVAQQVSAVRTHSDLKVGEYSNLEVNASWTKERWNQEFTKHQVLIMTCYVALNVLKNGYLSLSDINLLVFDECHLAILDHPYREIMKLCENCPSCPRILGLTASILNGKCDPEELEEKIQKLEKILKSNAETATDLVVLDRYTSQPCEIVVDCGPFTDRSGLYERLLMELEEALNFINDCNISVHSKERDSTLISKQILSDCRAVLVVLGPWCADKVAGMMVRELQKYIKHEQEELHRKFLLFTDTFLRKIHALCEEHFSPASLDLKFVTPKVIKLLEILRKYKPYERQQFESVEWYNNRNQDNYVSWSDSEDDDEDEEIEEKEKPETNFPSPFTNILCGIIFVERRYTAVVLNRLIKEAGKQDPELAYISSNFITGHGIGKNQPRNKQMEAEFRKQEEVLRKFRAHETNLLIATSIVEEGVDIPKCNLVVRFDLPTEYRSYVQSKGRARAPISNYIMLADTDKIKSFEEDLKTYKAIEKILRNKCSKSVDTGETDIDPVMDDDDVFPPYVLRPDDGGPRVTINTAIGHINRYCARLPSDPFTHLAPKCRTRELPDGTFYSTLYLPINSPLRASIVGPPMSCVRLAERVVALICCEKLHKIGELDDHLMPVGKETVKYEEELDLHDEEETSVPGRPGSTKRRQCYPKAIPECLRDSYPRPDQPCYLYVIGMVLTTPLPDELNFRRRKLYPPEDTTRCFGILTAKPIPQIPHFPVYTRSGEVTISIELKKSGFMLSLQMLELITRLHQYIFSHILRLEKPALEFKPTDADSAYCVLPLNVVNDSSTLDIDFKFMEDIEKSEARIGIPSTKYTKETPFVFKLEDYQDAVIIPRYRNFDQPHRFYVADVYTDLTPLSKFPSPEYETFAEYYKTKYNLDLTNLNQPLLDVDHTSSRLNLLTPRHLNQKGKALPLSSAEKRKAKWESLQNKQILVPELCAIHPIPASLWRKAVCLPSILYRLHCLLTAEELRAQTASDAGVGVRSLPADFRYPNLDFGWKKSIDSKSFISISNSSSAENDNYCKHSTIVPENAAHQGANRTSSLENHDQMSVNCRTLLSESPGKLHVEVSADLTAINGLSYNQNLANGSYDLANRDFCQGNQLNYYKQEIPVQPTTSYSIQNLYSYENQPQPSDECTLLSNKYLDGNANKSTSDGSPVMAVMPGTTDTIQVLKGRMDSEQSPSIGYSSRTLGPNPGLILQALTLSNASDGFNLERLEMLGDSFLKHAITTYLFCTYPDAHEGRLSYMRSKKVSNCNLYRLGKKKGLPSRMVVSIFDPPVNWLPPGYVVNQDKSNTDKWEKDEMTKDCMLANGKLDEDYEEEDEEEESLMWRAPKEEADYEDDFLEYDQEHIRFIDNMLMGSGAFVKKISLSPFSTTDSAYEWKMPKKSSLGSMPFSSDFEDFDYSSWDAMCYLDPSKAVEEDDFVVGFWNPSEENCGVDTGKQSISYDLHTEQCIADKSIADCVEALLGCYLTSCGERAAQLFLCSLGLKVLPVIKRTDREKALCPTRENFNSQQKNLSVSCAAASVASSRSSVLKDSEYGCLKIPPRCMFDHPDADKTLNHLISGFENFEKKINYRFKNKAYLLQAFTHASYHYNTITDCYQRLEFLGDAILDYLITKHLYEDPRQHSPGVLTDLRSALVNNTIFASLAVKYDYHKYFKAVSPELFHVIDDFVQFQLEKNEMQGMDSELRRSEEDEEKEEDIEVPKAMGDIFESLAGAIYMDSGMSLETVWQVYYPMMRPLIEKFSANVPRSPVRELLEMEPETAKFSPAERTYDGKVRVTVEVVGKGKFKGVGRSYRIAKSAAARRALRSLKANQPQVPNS
Hits are given with their value; 0 = inactive. Many of the other results were omitted from the sample, so hits are more common in it than they were.

SMILES | Dicer inh
CCSCCOC(=O)C1=C(C)NC2=C(C(=O)CCC2)C1c1cccc(F)c1 (stereo not given) | 3.1
O=C(O)CCc1nc2ccc(C(=O)O)cc2[nH]1 | 3.66
COc1ccc(OC)c(C2CC(c3ccc(Br)cc3)=NN2C(=O)CCCC(=O)O)c1 (stereo not given) | 0
O=C(CN1CCOCC1)N1c2ccccc2CCc2ccccc21 | 0
O=C(Nc1cccc(Cl)c1)Nc1ccc2nnsc2c1 | 0
C#CCSc1ncc(C(=O)O)c(C(OC)OC)n1 | 0
COc1ccc(-c2nc3cc(N)ccc3o2)cc1OC | 0
CCSc1nc2c(c(=O)[nH]1)C(c1ccc(Br)cc1)C1=C(CCCC1=O)N2 (stereo not given) | 0
Cc1cccc(-c2nnc(N)s2)c1 | 4.4
O=C(Nc1ccc(Br)cc1)c1cnn2c1NC(c1cccs1)CC2C(F)(F)F (stereo not given) | 3.2
Cc1ccn2c(=O)c(NC(=O)c3ccc(C(C)(C)C)cc3)cnc2c1 | 0
COc1ccccc1N1CCN(S(=O)(=O)c2ccc3[nH]c(=O)[nH]c3c2)CC1 | 3.05
CC(=O)c1ccc2c(c1)N(CCCN1CCC(CCO)CC1)c1ccccc1S2 | 0
COc1cc(/C=C/c2cc(C(F)(F)F)[nH]c(=O)n2)ccc1O | 0
CC(C)NC(=O)NNC(=O)c1csc(-c2cccnc2)n1 | 0
NC(N)=NC(N)=Nc1ccccc1 | 0
O=C(O)CCCCCN1C(=O)c2cccc3cccc(c23)C1=O | 0
CC1=C(C(=O)OCc2ccccc2)C(c2cccc(O)c2)C2=C(CC(c3cccs3)CC2=O)N1 (stereo not given) | 0
Cc1ccc(N2C(=O)CC(N3CCN(Cc4ccc5c(c4)OCO5)CC3)C2=O)cc1Cl (stereo not given) | 0
CCOc1ccc(N2CCCn3c2nc2c3c(=O)n(CC(=O)O)c(=O)n2C)cc1 | 0
O=C(O)CSc1ccccc1C(=O)O | 0
CCn1c[n+](CC(O)COc2ccccc2C)c2ccccc21 (stereo not given) | 0
CCOc1ccc(-c2n[nH]c(C)c2Oc2ccc(F)cc2)c(O)c1 | 0
COc1ccc(C(=O)/C=C/Sc2cc(Cl)ccc2Cl)cc1 | 0
COc1cccc2c1OC1(N3CCOCC3)CCCCC1C2C[N+](=O)[O-] (stereo not given) | 3.59
SMILES | Dicer inh
CC(=O)n1c(-c2ccc(C)cc2)cc(-c2ccc(C)cc2)c(C#N)c1=O | 3.36
COC(=O)c1c(OC)ccc(N=C/C(C(C)=O)=C(\C)O)c1OC | 0
CCCCCOC(=O)C1=C(C)NC2=C(C(=O)CCC2)C1c1ccc(OC)c(OC)c1 (stereo not given) | 0
CSc1sc(-c2ccnc(SCCS(=O)(=O)c3ccc(C(F)(F)F)cn3)n2)c(-c2ccccc2)c1C#N | 0
COC(=O)C1(C(=O)OC)C2C3C4CC5C6C4C2C6C1C53 (stereo not given) | 5.4
Oc1cccnc1NC(c1ccc(Cl)cc1)c1ccc2cccnc2c1O (stereo not given) | 3.6
CC1(C)COC(c2ccccc2COC(=O)c2ccc(C(C)(C)C)cc2)=N1 | 0
O=C1CC(c2cccc(O)c2)Nc2ccc3ccccc3c21 (stereo not given) | 0
COc1cc(C2c3c(oc4ccccc4c3=O)C(=O)N2c2ccccn2)ccc1OCc1ccccc1 (stereo not given) | 0
CCc1nnc(-c2cccc([N+](=O)[O-])c2)o1 | 0
CCCCCSc1nnc2c(n1)OC(CC)N(C(C)=O)c1ccccc1-2 (stereo not given) | 0
CC(C)=NN/C(N)=N/C(=S)Nc1ccccc1 | 3.99
Cc1nnsc1-c1nc2cccc(C)c2c(=O)o1 | 3.38
CCC(CO)NS(=O)(=O)c1cc(-c2nnc3c4ccccc4c(C)nn23)ccc1OC (stereo not given) | 0
CC(C)(C)c1ccc(S(=O)(=O)Nc2ccc(O)c(Cl)c2)cc1 | 0
Cc1cc(Cl)cc(Br)c1OCC(O)CNCCNc1nccc(C(F)(F)F)n1 (stereo not given) | 0
CN(Cc1ccccc1)c1nc2c(c(=O)n(C)c(=O)n2C)n1Cc1ccccc1Cl | 0
CCOC(=O)C(NCCOC)(NC(=O)c1ccccc1Cl)C(F)(F)F (stereo not given) | 4.6
Cc1cc(C)nc(SCC(=O)Nc2ncc3c(n2)CCCC3=O)n1 | 0
CCn1ncc(CNC(=O)c2cnn3c(C(F)F)cc(-c4ccc(C)cc4)nc23)c1C | 0
O=C1C2C3c4ccccc4C(c4ccccc43)C2C(=O)N1c1ccncc1 (stereo not given) | 0
CSc1ccccc1NC(=O)Cn1cnc([N+](=O)[O-])n1 | 0
Cc1onc(-c2ccccc2)c1C(=O)NCCNC(=O)c1c(-c2ccccc2)noc1C | 0
CC1=NN(c2ccccc2)C(=O)/C1=C1/SC(C(=O)c2ccccc2)=NN1c1ccccc1 | 0
c1ccc(CSc2nn3cnnc3s2)cc1 | 0
SMILES | Dicer inh
CCOc1cc(C(Nc2ccccn2)c2ccc3ccc(C)nc3c2O)ccc1OC (stereo not given) | 0
O=C(Oc1ccc2c(=O)c(-c3ccc(Cl)cc3)c(C(F)(F)F)oc2c1)N1CCOCC1 | 4
CN1c2ccccc2C(C)(C)C12C=Cc1cc(O)ccc1O2 (stereo not given) | 15
O=[N+]([O-])c1cc(C(F)(F)F)ccc1Oc1cccc(N2CCOCC2)c1 | 0
COC(=O)CSc1ncnc2cc(OC)c(OC)cc12 | 0
COCCOC(=O)C1=C(C)NC2=C(C(=O)CC(c3cccs3)C2)C1c1cccs1 (stereo not given) | 0
O=S1(=O)CC=C(Sc2ccccc2)C1 | 0
COCCOC(=O)C1=C(C)NC2=C(C(=O)CC(C)(C)C2)C1c1ccc(OC)c(OC)c1 (stereo not given) | 3.7
CC(NCC(O)Cn1c2ccccc2c2ccccc21)C(=O)O (stereo not given) | 0
Cc1nc(SCC(=O)c2ccc(O)c(O)c2)n[nH]1 | 0
COc1ccccc1C1C(C(=O)OC(C)C)=C(C)NC2=C1C(=O)CC(c1ccccc1)C2 (stereo not given) | 0
O=C(Nc1ccc(OC(F)(F)F)cc1)Nc1nc(-c2ccc(F)c(F)c2)cs1 | 0
CCOC(=O)c1c(C)n(C)c2cc(-c3ccc(CC)cc3)c(O)cc12 | 3.5
CN(C)c1ccc(/C=C/c2nc3ccccc3c(=O)[nH]2)cc1 | 5.5
O=C(NC(=S)NN1CCOCC1)c1ccc(Oc2ccc(Cl)cc2)c([N+](=O)[O-])c1 | 0
CCC(C)OC(=O)C(C)Oc1ccc2c(=O)c(-c3ccc(Cl)cc3)coc2c1 (stereo not given) | 0
CC(C(=O)O)c1cccc(Oc2ccccc2)c1 (stereo not given) | 0
Brc1ccc(SCCc2ccncc2)cc1 | 0
CCOC(=O)N1CCN(C(=O)N2c3ccccc3Sc3ccccc32)CC1 | 4.7
Cc1c(C)c(C)c(CS(=O)(=O)CC(=O)Nc2ccc(F)c(Cl)c2)c(C)c1C | 0
Cc1ccc(OCC2SCCN2S(=O)(=O)c2ccc(F)cc2)c([N+](=O)[O-])c1 (stereo not given) | 0
Cc1c(C(=O)N(Cc2ccccc2)C2CCS(=O)(=O)C2)oc2ccccc12 (stereo not given) | 0
CCOc1cc(C2C(C#N)=C(N)Oc3n[nH]c(C(C)(C)C)c32)ccc1O (stereo not given) | 0
Cc1ccc(N2C(=O)c3ccccc3C2C(=O)c2ccc(C)cc2O)cc1 (stereo not given) | 12
COC(=O)C1=C(NC(=O)c2cccc(Br)c2)CCS1 | 0
SMILES | Dicer inh
Cc1ccc(Cc2cc(-c3ccc(C)cc3)n[nH]c2=O)cc1 | 0
CC(C)(C)NNC(=S)Nc1cccc(C(F)(F)F)c1 | 0
CCOC(=O)NC(=S)N1C(C)CCCC1C (stereo not given) | 0
Cc1[nH]nc(-c2ccc(O)cc2O)c1Oc1ccccc1 | 0
COc1ccccc1C1C(C#N)=C2N=C(N)c3ccccc3N2C2=C1C(=O)CCC2 (stereo not given) | 0
N#CCCNC(Cc1ccccc1)C(=O)O (stereo not given) | 0
COc1ccccc1Oc1ccc(NC(=O)c2cc3cc(Br)ccc3o2)cn1 | 0
COc1ccc(Sc2ccc(C)cc2)c([N+](=O)[O-])c1 | 0
O=C(CSc1nc2ccccc2c(=O)n1Cc1ccco1)c1ccccc1 | 0
O=C(Nc1ccc2c(c1)C(=O)OC2)c1ccno1 | 0
COc1ccc(Br)c(C(=O)NC(=S)Nc2c(C)cc(C)cc2C)c1 | 0
O=C(c1ccco1)c1coc2ccc(O)cc12 | 5.5
Nc1c(C(=O)N/N=C/c2ccc(Cl)cc2)oc2nc(-c3ccccc3)cc(-c3ccccc3)c12 | 0
Nc1ccc(-c2nc3cc(N)ccc3n2-c2ccccc2)cc1 | 3.4
